Compound activity deposited in PubChem BioAssay by National Center for Advancing Translational Sciences (NCATS).
This is a sample that favours compounds with a hit; in the whole collection about 18% have one here.
DT40 TDP1 CPT – growth inhibition of DT40 Tdp1-/-;hTDP1 cells with camptothecin (screen for TDP1 inhibitors). chicken DT40 Tdp1-/-;hTDP1 cells + 20 nM CPT, ATP luminescence, 48 h. Potency, µM (titrated, usually from 46.2 µM), for inactives: at the top dose activity change, negative = growth inhibition, actives largely listed as inhibitors. actives 12% (n = 420,000); also: potency is read from the fitted curve at half-maximal effect; nearly all actives have a fitted effect of over 55% in size
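Chicken DT40 Tdp1-/- cells complemented with human TDP1, 400 cells/well, exposed to compounds plus 20 nM camptothecin for at least 48 h at 37 C; viability read as ATP content by CellTiter-Glo luminescence.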
Gal4-VP16 FLuc – inhibits Gal4-VP16 luciferase reporter, ROR gamma counter-screen; Drosophila S2 Gal4-VP16 UAS-luciferase, luminescence, 20 h; Potency, µM (series often up to 53.6 µM), without a hit: at the top dose activity, negative = inhibition, actives largely listed as inhibitors; actives 3.5% (n = 310,000); AID 2546;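 also: Gal4-VP16 expression switched on by copper sulfate through the metallothionein promoter; potency is read from the fitted curve at half-maximal effect; nearly all actives have a fitted effect of over 50% in size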
DT40 TDP1 no CPT – qHTS for Inhibitors of human tyrosyl-DNA phosphodiesterase 1 (TDP1): qHTS in cells in absence of CPT. DT40 Tdp1-/- hTDP1 cells, no CPT, ATP luminescence, 48 h. Potency, µM (titrated, usually from 46.2 µM), inactives show top-dose activity change, negative = growth inhibition, actives largely listed as inhibitors. actives 15% (n = 420,000); also: potency is read from the fitted curve at half-maximal effect; nearly all actives have a fitted effect of over 55% in size
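Seeded 400 DT40-hTDP1 cells/well (vehicle DMSO, no 20 nM CPT); pinned compounds; ≥48 hr at 37 °C; CellTiter-Glo luminescence as viability measure.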
LDHA inh – blocks human lactate dehydrogenase A; actives 0.15% (n = 480,000); purified LDHA, NADH/diaphorase-resazurin fluorescence; stronger effect = lower value; P00338; activity change, % (values are at about 110 or 230 µM); AID 1347041; in the data active = activity change below about -30%; inconclusive = mostly about -25% to -30%;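 also: plate controls were DMSO wells for no effect and wells without enzyme for full effect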
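LDH5 2 nM; NADH 0.06 mM, pyruvate 0.2 mM; 200 mM Tris pH 7.4, EDTA, Tween-20; 5 min RT. Detection: diaphorase 0.133 mg/mL + resazurin 37 µM, fluorescence ex540/em590 at 0 and 20 min; normalized to enzyme-free and DMSO wells.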
IL-1B inflam inh – blocks inflammasome-driven IL-1 beta release | activity change, % at 57.5 µM | AID 743279 | actives 4.7% (n = 360,000) | THP-1 LPS/ATP IL-1B secretion, AlphaLISA, 16 h; stronger effect = lower value; in the data active = activity change below about -50%; inconclusive = mostly about -30% to -49%
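THP-1 cells pretreated 1 hr with compounds (up to 57.5 uM final), then stimulated with LPS (250 ng/mL final) plus ATP (1.25 mM final); secreted IL-1B measured by AlphaLISA after 16 hr, decreased signal indicating inhibition.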
RORg inh – blocks mouse ROR gamma transcriptional activity | Potency, µM (series often up to 53.6 µM), inactives show top-dose activity change, negative = inhibition, hits mostly inhibitors | actives 5.4% (n = 310,000) | P51450 | Drosophila S2 Gal4-RORgamma UAS-luciferase reporter, 20 h; also: potency is read from the fitted curve at half-maximal effect; nearly all actives have a fitted effect of over 60% in size
Target sequence (P51450 whole entry, looked up, the tested form may be a part): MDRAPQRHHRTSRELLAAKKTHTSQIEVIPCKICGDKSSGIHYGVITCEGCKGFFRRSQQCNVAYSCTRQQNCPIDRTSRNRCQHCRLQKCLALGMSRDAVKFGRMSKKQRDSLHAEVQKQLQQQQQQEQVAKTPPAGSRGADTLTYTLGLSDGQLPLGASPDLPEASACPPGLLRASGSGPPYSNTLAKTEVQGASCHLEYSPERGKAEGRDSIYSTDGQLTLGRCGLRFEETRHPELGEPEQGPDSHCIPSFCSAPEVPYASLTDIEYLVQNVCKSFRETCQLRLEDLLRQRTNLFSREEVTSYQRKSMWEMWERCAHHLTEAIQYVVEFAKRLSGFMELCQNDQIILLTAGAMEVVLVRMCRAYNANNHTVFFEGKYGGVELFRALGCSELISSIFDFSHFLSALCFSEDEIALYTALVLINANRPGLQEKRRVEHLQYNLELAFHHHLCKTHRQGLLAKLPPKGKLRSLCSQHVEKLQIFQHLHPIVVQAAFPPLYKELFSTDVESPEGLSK
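In this cell-based reporter format, copper sulfate (700 uM final) drives Gal4–ROR gamma fusion expression from a metallothionein promoter in Drosophila Schneider cells; compounds preincubated 1 hr, reporter read after 20 hr at ambient temperature.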
Numbers without * were called inactive; ? = inconclusive; / = no result given. Unless noted, calls follow the shape of the dose curve; as a rule, active = well fitted curve in the direction sought with a large enough effect; inconclusive = small, poorly fitted or top-dose-only effect, or another doubt; inactive = no such curve, though single readings can be large; an effect the other way counts as inactive or inconclusive. Unless noted, % is scaled to controls: 0 for no effect and ±100 for the full control effect.

SMILES	DT40 TDP1 CPT	Gal4-VP16 FLuc	DT40 TDP1 no CPT	LDHA inh	IL-1B inflam inh	RORg inh
N=NC(=O)c1ccccc1Nc1c(O)[nH]c2ccccc12	21µM*	/	?	-2	-1	/
Cc1ccc(S(=O)(=O)N2CCCN(C)c3nc4ccccc4nc32)cc1	?	/	16µM*	1	-2	/
O=C(Nc1cc(N2CCCCC2)ncn1)c1ccc(F)cc1	?	-20%	?	-1	-7	-38%
O=C(Nc1ccc(Br)cn1)c1cccc(-c2cc3ccccc3oc2=O)c1	?	-23%	?	-10	17	3%
COc1ccc(CNC(=O)C2CCN(S(=O)(=O)c3ccc4c(c3)CC(C)N4C(C)=O)CC2)cc1 (configuration not stated)	-11%	-3%	-23%	0	-76*	-3%
CC(C)c1ccc(C2(C)NC(=O)N(CC(=O)NC3CCCC(C)C3C)C2=O)cc1 (configuration not stated)	?	/	21µM*	-4	?	/
CC(C)(C)c1ccc(S(=O)(=O)NCCO)cc1	/	/	/	5	/	/
CCc1ccccc1NC(=O)C(=O)NCCc1csc(-c2cccc(F)c2)n1	/	/	/	1	/	/
CC(C1CC1)N(C)C(=O)COc1ccc(C#N)cc1 (configuration not stated)	/	/	/	-1	/	/
O=C(Cc1ccc2c(c1)CCC2)OCc1ccc([N+](=O)[O-])cc1	/	/	/	3	/	/
Cc1ccc(C(=O)Nc2ccc(N3CCN(C(=O)c4ccco4)CC3)cc2)cc1	-1%	-15%	-29%	-3	-18	11%
COc1cc(Cl)c(C)cc1NC(=O)Cn1nc2ccc(SC3CCCCC3)nn2c1=O	/	/	/	-1	/	/
O=C(N/N=C/c1cccc(Oc2ccccc2)c1)c1cccc(Br)c1	?	?	21µM*	-5	6	10µM*
O=Cc1c(SCCO)nc2ccccn2c1=O	2%	-7%	19%	-1	-4	1%
Cc1cccc(NC(=O)c2onc3c2CCCC3)n1	9.2µM*	5.6µM*	?	-3	-3	2µM*
COc1ccc(C(=O)/C=C/Nc2c(C)n(C)n(-c3ccccc3)c2=O)cc1OC	23µM*	5%	16µM*	1	-11	-40%
CCc1ccc(/C=C\C(=O)N2CCCC2)cc1	-20%	/	-25%	-9	-18	/
CCCC[n+]1ccn(C2=C([O-])c3ccccc3C(=O)/C2=N\S(=O)(=O)c2ccc(Cl)cc2)c1	8.2µM*	?	9.2µM*	11	43	1.6µM*
C=CCc1cccc(/C=N/NC(=O)C(C)Nc2ccc(C)cc2)c1O (configuration not stated)	16µM*	2.8µM*	8.2µM*	5	0	0.56µM*
CC1(C)CC(=O)C(=Cc2cn(-c3ccccc3)nc2-c2ccccc2)C(=O)C1	23µM*	/	23µM*	-9	0	/
Cc1cccc(-n2c(C)cc(/C=C3/C(=N)N4C(c5ccccc5)=CSC4=NC3=O)c2C)c1	?	-5%	21µM*	-10	16	-2%
O=S(=O)(c1cc(C(F)(F)F)ccc1Cl)N1CCN(c2ncnc3ccccc23)CC1	2.1µM*	/	2.1µM*	1	-16	/
CN(Cc1ccccc1)S(=O)(=O)c1ccc(Cl)c(C(=O)N2CCC2)c1	?	/	?	-1	0	/
CC(CCc1ccccc1)NC(=O)CCC1CCCC1 (configuration not stated)	6%	/	-21%	1	-3	/
O=c1c2c(-c3cccs3)csc2nc(CN2CCOCC2)n1CCOc1ccc(F)cc1	/	/	/	11	/	/
Cc1cc(C(C)(C)C)cc(C)c1S(=O)(=O)N1CCN(Cc2nc3ccccc3c(=O)[nH]2)CC1	/	/	/	3	/	/
